For experiment [1], the system named is PRMT1 (protein arginine N-methyltransferase 1). In words: small molecules binding arginine methyltransferase PRMT1 – biochemical, small-molecule microarray, 635 nm fluorescence, primary screen (AID 1088).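 Also: binding of Prmt1 protein to compounds spotted on small-molecule microarray slides.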 The note with it: higher = more signal.
The nature of experiment [2]: growth effects on S. cerevisiae YJM789 – YJM789 clinical isolate, OD600, 24 h, basal, primary screen (AID 1089).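 Also: growth of clinical yeast isolate S. cerevisiae YJM 789 seeded 1000 cells per well; test concentration not given here.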 The note with it: higher = more signal, called active from +8 up or from −8 down.
The nature of experiment [3]: S. pombe growth modifiers, basal conditions – strain 972, OD600, 24 h, no modulator, primary screen (AID 1090).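 Also: basal condition with compound alone and no growth modifier present; test concentration not given here.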 To be noted: S. pombe 972 growth, higher = more signal, called active from +8 up or from −8 down.
A short description of experiment [4]: budding yeast growth modifiers under rapamycin – strain BY4716, OD600, 96 h, primary screen (AID 1091). Also: test concentration not given here. The note with it: S. cerevisiae BY4716 + rapamycin, higher = more signal, called active from +8 up or from −8 down.
Experiment [5] has as its target Torsin-1A-interacting protein 2 (Homo sapiens) (UniProt Q8NFQ8). In words: small molecules binding lysate-expressed LULL1 – cell lysate, human LULL1 lysate, 635/667 nm fluorescence, primary screen (AID 1092).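 Also: probe is lysate of COS7 cells overexpressing human LULL1; score merges per-feature 667 nm fluorescence with signal-to-noise.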 To be noted: small-molecule microarray, hLULL1 lysate binding, 635 nm fluorescence; higher = more signal.
A short description of experiment [6]: optical density change of DRC41 E. coli – strain DRC41, OD650, 24 h, E. coli filamentation project, primary screen (AID 1093).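 Also: MC1000 strain lacking acrAB efflux and sulA so SOS filamentation is blocked; test concentration not given here.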 To be noted: E. coli DRC41 growth, higher = more signal, called active from +8 up or from −8 down.
Experiment [7] in a line: probe aLefty2 binding to arrayed compounds – biochemical, biotinylated probe, 635/667 nm fluorescence, primary screen (AID 1094).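 Also: score merges spot fluorescence near 667 nm with spot signal-to-noise ratio.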 The note with it: small-molecule microarray, higher = more signal.
Experiment [8] concerns Noggin (protein binding on small-molecule microarray). In words: small molecules binding Noggin protein – biochemical, 635/667 nm fluorescence, primary screen (AID 1095).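 Also: score merges 667 nm feature fluorescence with signal to noise over triplicate slides.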 The note with it: 635 nm fluorescence, higher = more signal.
In experiment [9] the target is Neurogenic locus notch homolog protein 3 (Homo sapiens) (UniProt Q9UM47). In words: small molecules binding NOTCH3 protein – biochemical, 635/667 nm fluorescence, primary screen (AID 1096). The note with it: small-molecule microarray, 635 nm fluorescence, higher = more signal.
Experiment [10] can be described thus: probe aEGFR binding to arrayed compounds – biochemical, biotinylated probe, 635/667 nm fluorescence, primary screen (AID 1097).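 Also: probe is a biotinylated anti-EGFR antibody binding compounds printed on slides; score combines fluorescence near 667 nm and signal to noise of each spot.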 The note with it: small-molecule microarray, higher = more signal.
Experiment [11] concerns Plasmodium falciparum Sir2 (PF13_0152, Sir2A). The experiment can be described thus: Plasmodium falciparum Sir2A binding compounds – biochemical, small-molecule microarray, 635 nm fluorescence, primary screen (AID 1098).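 Also: score merges spot fluorescence intensity with its signal-to-noise ratio.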 The note with it: fluorescence 635 nm, higher = more signal.
The nature of experiment [12]: probe aDKK1 binding to arrayed compounds – biochemical, biotinylated probe, 635/667 nm fluorescence, primary screen (AID 1099).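 Also: score merges 667nm spot fluorescence with signal to noise across triplicate slides; reference of the scale not given here.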 The note with it: small-molecule microarray, higher = more signal.
A short description of experiment [13]: probe aCHRDL2 binding to arrayed compounds – biochemical, biotinylated probe, 635/667 nm fluorescence, primary screen (AID 1100). The note with it: small-molecule microarray, higher = more signal.
Experiment [14] is described as follows: change in splice reporter luminescence, either direction, cell-based, HEK293, spliceosome inhibition project, primary screen (AID 1101).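 Also: HEK293 cells carrying a splicing-competent luciferase reporter gene; test concentration not given here.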 The note with it: HEK293 splicing luciferase reporter, 24 h, higher = more signal, called active from +8 up or from −8 down. (A reporter such as luciferase makes a cellular process visible.)
In experiment [15] the target is Fibroblast growth factor 10 (Homo sapiens) (UniProt O15520). The experiment can be described thus: compounds binding fibroblast growth factor 10 – biochemical, small-molecule microarray, 635 nm fluorescence, primary screen (AID 1102). The note with it: FGF10 binding, fluorescence 635 nm, higher = more signal.
For experiment [16], the system named is glycogen synthase kinase-3 (GSK3A per assay name; protocol says GSK3B). The experiment can be described thus: compounds binding glycogen synthase kinase-3 – biochemical, small-molecule microarray, 635 nm fluorescence, GSK3A, primary screen (AID 1103). Also: the record names both GSK3A and GSK3B. To be noted: fluorescence 635 nm, higher = more signal.
The target in experiment [17] is Epidermal growth factor receptor (Homo sapiens) (UniProt P00533). The experiment can be described thus: compounds binding epidermal growth factor receptor – biochemical, small-molecule microarray, 635 nm fluorescence, primary screen (AID 1104).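 Also: score merges 667 nm emission intensity with spot signal to noise over triplicate slides.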 To be noted: EGFR binding, higher = more signal.
The target of experiment [18] is Follistatin-related protein 3 (Homo sapiens) (UniProt O95633). The experiment can be described thus: compounds binding follistatin-related protein 3 – biochemical, small-molecule microarray, 635 nm fluorescence, primary screen (AID 1105).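 Also: score merges emission near 667 nm and signal to noise per printed spot across three slides.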 The note with it: FSTL3 binding, higher = more signal.
Experiment [19] addresses Dickkopf-related protein 1 (Homo sapiens) (UniProt O94907). In words: small molecules binding DKK1 protein – biochemical, small-molecule microarray, 635 nm fluorescence scan, primary screen (AID 1106).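 Also: score merges emission near 667 nm with signal to noise over three replicate slides.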 The note with it: higher = more signal.
For experiment [20], the system named is Inhibin beta A chain (activin A). The experiment can be described thus: small molecules binding activin A – biochemical, small-molecule microarray, 635 nm fluorescence scan, primary screen (AID 1107).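 Also: mouse activin A protein probed at 4.33 µg/mL on printed slides; score merges bound-protein fluorescence near 667 nm with spot signal-to-noise.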 The note with it: INHBA, higher = more signal.

Structures are written as SMILES. Active and inactive are the calls of the source.

Sequence of Dickkopf-related protein 1 (Homo sapiens) (O94907 whole entry, looked up): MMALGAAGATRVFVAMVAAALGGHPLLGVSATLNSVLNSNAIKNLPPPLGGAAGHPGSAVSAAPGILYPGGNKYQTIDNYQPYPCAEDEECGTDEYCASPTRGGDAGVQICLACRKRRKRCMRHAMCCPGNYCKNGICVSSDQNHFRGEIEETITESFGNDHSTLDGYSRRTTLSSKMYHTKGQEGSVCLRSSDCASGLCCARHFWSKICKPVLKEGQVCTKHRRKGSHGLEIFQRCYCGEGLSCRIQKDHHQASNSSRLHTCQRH
Sequence of Fibroblast growth factor 10 (Homo sapiens) (O15520 whole entry, looked up): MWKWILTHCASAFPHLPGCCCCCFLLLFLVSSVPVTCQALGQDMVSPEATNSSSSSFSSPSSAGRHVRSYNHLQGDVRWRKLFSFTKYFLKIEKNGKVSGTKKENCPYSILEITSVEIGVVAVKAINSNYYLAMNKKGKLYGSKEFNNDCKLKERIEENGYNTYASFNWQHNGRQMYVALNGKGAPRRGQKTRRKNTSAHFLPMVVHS
Sequence of Neurogenic locus notch homolog protein 3 (Homo sapiens) (Q9UM47 whole entry, looked up): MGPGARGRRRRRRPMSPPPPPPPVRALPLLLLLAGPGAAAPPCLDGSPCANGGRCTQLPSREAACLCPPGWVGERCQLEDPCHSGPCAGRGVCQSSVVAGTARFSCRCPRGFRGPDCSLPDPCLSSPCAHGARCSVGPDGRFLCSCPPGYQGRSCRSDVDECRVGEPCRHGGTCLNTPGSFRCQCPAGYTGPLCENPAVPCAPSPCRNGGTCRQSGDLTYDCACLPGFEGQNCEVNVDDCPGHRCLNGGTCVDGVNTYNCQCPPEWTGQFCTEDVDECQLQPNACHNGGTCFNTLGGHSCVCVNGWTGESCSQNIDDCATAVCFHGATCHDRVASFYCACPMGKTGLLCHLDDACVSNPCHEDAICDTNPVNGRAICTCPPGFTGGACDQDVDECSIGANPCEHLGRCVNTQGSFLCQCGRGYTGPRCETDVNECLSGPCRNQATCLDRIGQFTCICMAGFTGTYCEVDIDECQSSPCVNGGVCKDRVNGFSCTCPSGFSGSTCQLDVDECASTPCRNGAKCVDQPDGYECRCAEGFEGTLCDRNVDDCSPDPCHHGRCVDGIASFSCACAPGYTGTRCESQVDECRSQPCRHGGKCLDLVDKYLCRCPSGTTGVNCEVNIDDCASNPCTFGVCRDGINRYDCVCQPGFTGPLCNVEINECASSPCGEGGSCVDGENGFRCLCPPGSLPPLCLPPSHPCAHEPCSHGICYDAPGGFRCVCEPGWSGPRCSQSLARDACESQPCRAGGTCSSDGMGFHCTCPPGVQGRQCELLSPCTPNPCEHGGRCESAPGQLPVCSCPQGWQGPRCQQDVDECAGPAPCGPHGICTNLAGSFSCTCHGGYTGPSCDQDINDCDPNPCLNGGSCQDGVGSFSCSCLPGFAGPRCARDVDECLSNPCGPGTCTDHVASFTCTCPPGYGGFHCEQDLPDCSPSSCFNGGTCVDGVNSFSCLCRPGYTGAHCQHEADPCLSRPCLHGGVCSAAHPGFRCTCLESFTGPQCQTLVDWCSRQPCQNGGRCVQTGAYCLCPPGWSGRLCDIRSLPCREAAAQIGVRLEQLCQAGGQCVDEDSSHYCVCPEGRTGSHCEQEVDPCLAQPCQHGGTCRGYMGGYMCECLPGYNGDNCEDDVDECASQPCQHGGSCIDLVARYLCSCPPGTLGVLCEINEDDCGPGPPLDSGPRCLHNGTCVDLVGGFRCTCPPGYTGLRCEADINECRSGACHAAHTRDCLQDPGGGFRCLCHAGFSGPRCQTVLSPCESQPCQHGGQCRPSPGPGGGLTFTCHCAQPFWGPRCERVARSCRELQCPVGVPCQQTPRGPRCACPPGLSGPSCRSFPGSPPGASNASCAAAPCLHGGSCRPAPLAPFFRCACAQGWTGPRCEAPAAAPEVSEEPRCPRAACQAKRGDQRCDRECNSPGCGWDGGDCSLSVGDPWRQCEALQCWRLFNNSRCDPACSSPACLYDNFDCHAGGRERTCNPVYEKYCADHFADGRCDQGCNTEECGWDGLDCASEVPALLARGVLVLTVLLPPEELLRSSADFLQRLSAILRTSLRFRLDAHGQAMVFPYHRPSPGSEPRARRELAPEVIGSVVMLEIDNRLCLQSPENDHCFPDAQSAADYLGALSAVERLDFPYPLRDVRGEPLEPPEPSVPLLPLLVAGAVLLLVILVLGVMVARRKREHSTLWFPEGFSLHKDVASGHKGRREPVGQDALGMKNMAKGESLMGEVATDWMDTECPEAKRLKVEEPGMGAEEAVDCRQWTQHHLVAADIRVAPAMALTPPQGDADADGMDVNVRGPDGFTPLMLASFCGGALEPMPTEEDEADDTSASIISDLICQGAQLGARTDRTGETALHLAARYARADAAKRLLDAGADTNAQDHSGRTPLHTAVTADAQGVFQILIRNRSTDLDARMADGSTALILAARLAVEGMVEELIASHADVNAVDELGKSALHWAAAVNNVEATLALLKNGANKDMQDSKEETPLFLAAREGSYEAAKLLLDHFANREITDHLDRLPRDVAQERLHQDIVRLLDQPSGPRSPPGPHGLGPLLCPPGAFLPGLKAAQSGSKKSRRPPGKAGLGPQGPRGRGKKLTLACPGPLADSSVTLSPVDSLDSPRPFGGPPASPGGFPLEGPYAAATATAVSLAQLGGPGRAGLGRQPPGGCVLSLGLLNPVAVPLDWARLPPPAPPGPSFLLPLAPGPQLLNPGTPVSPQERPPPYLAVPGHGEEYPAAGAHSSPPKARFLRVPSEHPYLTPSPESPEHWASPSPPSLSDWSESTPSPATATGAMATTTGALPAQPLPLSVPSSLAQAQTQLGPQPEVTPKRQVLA
Sequence of Epidermal growth factor receptor (Homo sapiens) (P00533 whole entry, looked up): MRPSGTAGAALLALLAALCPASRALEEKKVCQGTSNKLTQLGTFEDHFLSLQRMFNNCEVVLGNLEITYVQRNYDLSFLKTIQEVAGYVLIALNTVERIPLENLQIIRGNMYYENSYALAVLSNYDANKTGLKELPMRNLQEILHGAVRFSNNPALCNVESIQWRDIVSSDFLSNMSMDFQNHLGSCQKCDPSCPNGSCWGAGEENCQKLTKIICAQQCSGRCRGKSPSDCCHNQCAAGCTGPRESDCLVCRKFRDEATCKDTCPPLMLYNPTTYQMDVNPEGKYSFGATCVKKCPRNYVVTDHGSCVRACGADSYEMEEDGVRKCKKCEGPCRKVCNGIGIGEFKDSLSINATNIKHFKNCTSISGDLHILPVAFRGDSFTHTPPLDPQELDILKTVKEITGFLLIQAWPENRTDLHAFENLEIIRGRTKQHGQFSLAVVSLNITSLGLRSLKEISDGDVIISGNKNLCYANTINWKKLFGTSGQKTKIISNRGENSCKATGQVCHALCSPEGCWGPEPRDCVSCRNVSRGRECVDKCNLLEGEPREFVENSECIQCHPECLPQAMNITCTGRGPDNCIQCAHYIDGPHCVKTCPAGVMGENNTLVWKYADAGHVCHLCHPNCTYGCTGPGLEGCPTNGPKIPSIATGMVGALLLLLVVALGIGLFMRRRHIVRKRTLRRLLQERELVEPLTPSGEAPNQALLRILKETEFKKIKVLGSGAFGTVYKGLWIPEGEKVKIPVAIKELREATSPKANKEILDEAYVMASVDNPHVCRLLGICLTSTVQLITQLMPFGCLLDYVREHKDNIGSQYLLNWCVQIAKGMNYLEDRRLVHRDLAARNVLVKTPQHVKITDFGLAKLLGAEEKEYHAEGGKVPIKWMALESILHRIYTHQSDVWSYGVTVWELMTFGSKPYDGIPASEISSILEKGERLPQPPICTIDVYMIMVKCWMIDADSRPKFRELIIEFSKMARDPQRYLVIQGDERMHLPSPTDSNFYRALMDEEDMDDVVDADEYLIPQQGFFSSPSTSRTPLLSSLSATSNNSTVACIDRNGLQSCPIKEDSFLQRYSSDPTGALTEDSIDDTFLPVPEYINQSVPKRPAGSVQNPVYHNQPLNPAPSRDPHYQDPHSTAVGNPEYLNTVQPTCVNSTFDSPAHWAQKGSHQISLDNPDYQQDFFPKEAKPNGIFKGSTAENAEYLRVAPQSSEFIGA
Sequence of Torsin-1A-interacting protein 2 (Homo sapiens) (Q8NFQ8 whole entry, looked up): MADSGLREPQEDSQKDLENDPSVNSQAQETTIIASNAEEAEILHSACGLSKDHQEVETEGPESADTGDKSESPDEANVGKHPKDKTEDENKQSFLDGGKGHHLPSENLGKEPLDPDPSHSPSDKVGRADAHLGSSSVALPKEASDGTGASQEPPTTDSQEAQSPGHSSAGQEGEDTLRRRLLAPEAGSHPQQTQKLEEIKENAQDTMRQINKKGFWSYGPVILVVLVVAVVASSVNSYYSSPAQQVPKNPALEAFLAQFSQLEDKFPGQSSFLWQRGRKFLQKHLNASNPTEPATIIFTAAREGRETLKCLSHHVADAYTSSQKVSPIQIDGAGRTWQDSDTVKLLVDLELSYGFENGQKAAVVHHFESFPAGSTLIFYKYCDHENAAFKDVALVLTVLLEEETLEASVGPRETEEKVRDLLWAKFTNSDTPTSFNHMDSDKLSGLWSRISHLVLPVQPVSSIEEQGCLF
Sequence of Follistatin-related protein 3 (Homo sapiens) (O95633 whole entry, looked up): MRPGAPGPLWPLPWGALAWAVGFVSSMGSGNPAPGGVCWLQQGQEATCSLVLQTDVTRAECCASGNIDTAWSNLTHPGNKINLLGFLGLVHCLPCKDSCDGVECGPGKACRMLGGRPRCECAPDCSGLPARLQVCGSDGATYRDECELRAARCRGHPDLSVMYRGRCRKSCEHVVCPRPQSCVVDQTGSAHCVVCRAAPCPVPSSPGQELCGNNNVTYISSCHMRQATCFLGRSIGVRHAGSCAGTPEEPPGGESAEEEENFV

In the case of `CCCCCCCCCCC(O)C1C=CC2C(=O)N(c3ccccc3)C(=O)C2N1Nc1ccc(C#N)cc1` (stereo not given), the composite z-score stood at 1.37 in experiment [1]; 3.36 in [5]; 0.12 in [7]; 0.0931 in experiment [8]; 1.09 in experiment [9]; 0.0288 in [10]. For the same compound, the composite z-score was 0.905 in experiment [11]; 0.44 in [12]; 1.09 in [13]; 1.06 in [15]; 1.02 in experiment [16]; 0.17 in experiment [17]. Further, the values for the composite z-score in experiment [18], in experiment [19] and in [20] were 0.788, -0.517 and 1.02, respectively. For the same compound, the z-score in [2] is 0.614 (inactive); in experiment [3], 0.53 (inactive); in [4], 2.57 (inactive); in [6], -0.983 (inactive); in [14], 1.08 (inactive).

For `CC(=O)NCCCC[C@@H]1NC(=O)[C@@H]2C[C@H](C(=O)NCCCCCN)[C@H](c3cccc(OCCO)c3)N2C1=O`, the composite z-score in [1] turned out to be 0.872; in [5] it was 1.66; in [7], 0.534; in experiment [8], 1.42; in [9], 1.09; in experiment [10] it was 0.101. Besides, the composite z-score is 1.05 in experiment [11]; 0.681 in experiment [12]; 0.0358 in [13]; 1.24 in experiment [15]; 0.533 in experiment [16]; 0.504 in experiment [17]. Also, the composite z-score was 1.33 in [18], 0.823 in experiment [19] and 0.488 in experiment [20]. Also, the z-score in experiment [2] was -3.85 (inactive); in experiment [3], -0.31 (inactive); in experiment [4] it was -0.858 (inactive); in [6], 1.36 (inactive); in experiment [14], -1.29 (inactive).

For the compound `COC(=O)C1=CC(CCCO)=CC(c2cccs2)N(Cc2cccc(OC(F)(F)F)c2)C=C1C(=O)OC` (stereo not given), the composite z-score in [1] amounted to 1.57; in [5], 3.28; in [7], 0.0922; in [8] it was 0.143; in experiment [9], 1.04; in [10], 0.679. Moreover, the composite z-score in [11] was found to be 0.0898; in experiment [12], 0.524; in experiment [13], 0.574; in experiment [15], 0.67; in experiment [16] it was 1.09; in experiment [17] it was 0.179. For the same compound, the composite z-score is 0.989 in experiment [18], -0.149 in [19] and 1.09 in [20]. Moreover, the z-score was -1.07 (inactive) in [2]; -1.2 (inactive) in experiment [3]; -1.45 (inactive) in experiment [4]; 0.313 (inactive) in experiment [6]; 0.955 (inactive) in [14].

With `CCCCC(CC)C(O)C1C=CC2C(=O)N(c3ccccc3)C(=O)C2N1Nc1ccc(C#N)cc1` (stereo not given), the composite z-score in experiment [1] is 1.54; in experiment [5], 3.14; in [7] it was 0.555; in experiment [8], 0.208; in [9] it was 1.04; in experiment [10], 0.338. The composite z-score in experiment [11] was found to be 0.976; in [12], 1.33; in experiment [13], 0.813; in experiment [15], 1.11; in experiment [16], 1.32; in [17], 0.217. Also, the composite z-score in experiment [18] worked out at 1.28; in [19], 0.0492; in experiment [20], 0.783. Besides, the z-score in experiment [2] is 0.491 (inactive); in experiment [3], 0.221 (inactive); in [4], 1.85 (inactive); in [6], 0.0307 (inactive); in experiment [14], 0.037 (inactive).

Consider `N[C@@H](Cc1ccccc1)C(=O)NCc1cn(Cc2ccccc2)nn1`, for which the composite z-score in [1] is 0.05; in [5] it was -0.183; in experiment [7], 0.0582; in experiment [8], 0.465; in experiment [9], -0.005; in [10], 0.0282. Moreover, the composite z-score in [11] was -0.522; in experiment [12], 0.0195; in experiment [13], -0.283; in experiment [15], 0.735; in experiment [16], 0.179; in experiment [17], 0.113. The composite z-score in [18] turned out to be 0.594; in experiment [19], 0.545; in experiment [20], 0.85. Moreover, the z-score in experiment [2] was 0.246 (inactive); in experiment [3] it was -0.572 (inactive); in experiment [4] it was -1.05 (inactive); in experiment [6], 0.78 (inactive); in experiment [14], 0.0702 (inactive).

The values above are taken from PubChem BioAssay.
